Laboratory results reported in PubChem BioAssay (NCATS).
Records with an inconclusive call do not appear. Calls of active or inactive are those of the source. Calls follow the shape of the dose curve; as a rule, active = well fitted inhibition curve with a large enough effect; inconclusive = small, poorly fitted or top-dose-only effect; inactive = flat fitted curve, though single readings scatter.

How the values were obtained:
[1] = system: CRL-7250; assay: Cytotoxic Profiling of Annotated Libraries Using Quantitative High-Throughput Screening (AID 1296008); conditions: Five cell lines viability, CellTiter-Glo ATP luminescence, 48-72 h; max response: stronger effect = lower value; as to max response: % is scaled to controls: 0 for no effect and ±100 for the full control effect
Method in brief: (§1)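 Cells exposed to compounds for 48 or 72 hr at 37 degrees Celsius. Viability read as ATP-coupled luminescence with CellTiter-Glo after 10 min at room temperature.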

[2] = system: HEK293; assay: as above; conditions: Five cell lines viability, CellTiter-Glo ATP luminescence, 48-72 h; max response: stronger effect = lower value
Method in brief: as §1

[3] = system: HaCat; assay: as above; conditions: Five cell lines viability, CellTiter-Glo ATP luminescence, 48-72 h; max response: stronger effect = lower value
Method in brief: as §1

[4] = system: KB-3-1; assay: as above; conditions: Five cell lines viability, CellTiter-Glo ATP luminescence, 48-72 h; max response: stronger effect = lower value
Method in brief: as §1

[5] = system: NIH3T3; assay: as above; conditions: Five cell lines viability, CellTiter-Glo ATP luminescence, 48-72 h; max response: stronger effect = lower value
Method in brief: as §1

[6] = system: HEK293T; assay: qHTS assay to identify novel small-molecules to repurpose for Merkel cell carcinoma treatment (AID 1296009); conditions: MCC and control cell lines, CellTiter-Glo viability, 72 h; series mostly up to 44.8 µM
Method in brief: (§2)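 Dose-response viability screen; 72 hr exposure at 37 degree celsius; CellTiter-Glo added, 10 min room temperature, luminescence read; RLUs scaled between no-cell and DMSO wells.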

[7] = system: HACAT; assay: as above; conditions: MCC and control cell lines, CellTiter-Glo viability, 72 h; at 44.8 µM (top of the series) unless noted
Method in brief: as §2
Also: nearly all actives have a fitted effect of over 60% in size.

C[C@@H]1O[C@@H](O[C@H]2[C@H](O)[C@@H](O)[C@H](OC[C@H]3O[C@@H](OC(=O)[C@]45CCC(C)(C)C[C@H]4C4=CCC6[C@@]7(C)C[C@H](O)[C@H](O[C@@H]8O[C@H](CO)[C@@H](O)[C@H](O)[C@H]8O)[C@@](C)(C(=O)O)C7CC[C@@]6(C)[C@]4(C)CC5)[C@H](O[C@@H]4O[C@H](CO)[C@@H](O)[C@H](O)[C@H]4O)[C@@H](O)[C@@H]3O)O[C@@H]2CO)[C@H](O)[C@H](O)[C@H]1O (some centres not stated)
inactive: max response [1] 2.51% | outcome [2] | max response [3] 4.68% | max response [4] 7.15% | max response [5] 3.41% | outcome [6] inactive [at 9.27 µM]

CC(CO[C@@H]1O[C@H](COC(=O)/C=C/c2ccc(O)c(O)c2)[C@@H](O)[C@H](O)[C@H]1O)C1(O)COC(=O)C1 (some centres not stated)
inactive: max response [1] -2.89% | outcome [2] | max response [3] 3.48% | max response [4] -4.71% | max response [5] -5.15% | Potency [6]

Cc1coc2c1CC1OC1(C)CCC1OC1(C)C2 (configuration not stated)
inactive: max response [1] 4.59% | outcome [2] | max response [3] 3.75% | max response [4] 8.78% | outcome [5] | Potency [6]

O=c1c2cccnc2n(-c2cccc([N+](=O)[O-])c2)c(=O)n1Cc1ccncc1
inactive: outcome [1] | outcome [2] | max response [3] -29.4% | outcome [4] | max response [5] -3.44% | Potency [6]

COC(=O)C12C(=O)C(C)=C(O)C1(C)C(C)=CC1C34CCC(OC3=O)C(C)(C)C4CCC12C (configuration not stated)
inactive: max response [1] -4.32% | outcome [2] | max response [3] 1.85% | max response [4] 6.41% | outcome [5] | Potency [6]

C=C1C(=O)O[C@H]2[C@H]1[C@@H](OC(=O)C(C)CO)C[C@@]1(C)[C@H](O)CCC(=O)[C@H]21 (some centres not stated)
inactive: max response [1] -10.3% | outcome [2] | max response [3] -8.77% | outcome [4] | max response [5] -0.0339% | Potency [6]

CC(C)(O)C1CC=C(C(=O)OCC2OC(Oc3c(O)cc(C(=O)O)cc3O)C(O)C(O)C2O)CC1 (configuration not stated)
inactive: max response [1] -4.71% | outcome [2] | max response [3] -2.95% | outcome [4] | outcome [5] | Potency [6]

C=CC(C)(O)CC/C=C(\C)C(=O)OCC1OC(OC2CCC3(C)C(CCC4(C)C3CC=C3C5CC(C)(C)C(O)CC5(C(=O)O)CCC34C)C2(C)C)C(O)C(OC2OC(CO)C(O)C(OC3OC(CO)C(O)C(OC4OC(COC5OC(CO)C(O)C(O)C5O)C(O)C(O)C4O)C3O)C2O)C1O (configuration not stated)
inactive: max response [1] -1.92% | outcome [2] | max response [3] 2.14% | outcome [4] | outcome [5] | outcome [6] inactive [at 9.27 µM]

C=C1C[C@@]23CC[C@@H]4[C@](C)(C(=O)O)CCC[C@@]4(C)C2=CC[C@H]1C3
inactive: max response [1] -8.72% | outcome [2] | outcome [3] | outcome [5] | outcome [7] | Potency [6]

CC(=O)OC[C@@]12[C@H](O)C[C@]3(C)C(=CCC4[C@@]5(C)CC[C@H](O[C@@H]6O[C@H](C(=O)O)[C@@H](O[C@@H]7O[C@H](CO)[C@@H](O)[C@H](O)[C@H]7O)[C@H](O)[C@H]6O[C@@H]6O[C@H](CO)[C@@H](O)[C@H](O)[C@H]6O)[C@](C)(CO)C5CC[C@]43C)[C@@H]1CC(C)(C)[C@@H](OC(C)=O)[C@@H]2O (some centres not stated)
inactive: outcome [1] | outcome [2] | outcome [3] | max response [5] 0.485% | outcome [7] inactive [at 9.27 µM] | outcome [6] inactive [at 9.27 µM]

COc1ccccc1CC(C(=O)O)N(C)C(=O)c1ccccc1 (configuration not stated)
inactive: max response [1] 0.437% | outcome [2] | max response [3] 1.79% | max response [4] 2.61% | max response [5] -9.18% | Potency [6]

CCC(NC(=O)CC(NC(=O)C(CO)NC(=O)C(CC)NC(=O)c1ccc[nH]1)c1ccccc1)C(=O)O (configuration not stated)
inactive: max response [1] -9.47% | outcome [2] | max response [3] -0.876% | outcome [4] | outcome [5] | Potency [6]

Cc1ccc2c(c1)C=Cc1cc(C)ccc1C2c1cn(Cc2ccc(C(=O)Nc3nn[nH]n3)o2)c(=O)[nH]c1=S
inactive: outcome [1] | outcome [2] | max response [3] -1.86% | max response [5] -7.39% | Potency [6]

COC(=O)[C@]12C(=O)C(C)=C(O)[C@@]1(C)C(C)=CC1[C@@]34CC[C@@H](OC(C)=O)C(C)(C)C3[C@H](C[C@]12C)OC4=O (some centres not stated)
inactive: max response [1] 4.87% | outcome [2] | max response [3] -9.29% | max response [4] 1.77% | max response [5] 4.25% | Potency [6]

CC(NCc1ccc(OCc2cccc(F)c2)cc1)C(N)=O (configuration not stated)
inactive: outcome [1] | outcome [2] | outcome [3] | outcome [5] | outcome [7] | Potency [6]

CCOC(=O)Nc1nc2ccccc2[nH]1
inactive: max response [1] 3.6% | outcome [2] | max response [3] -2.18% | max response [4] 2.03% | outcome [5] | Potency [6]

CCC(C)/C=C(C)/C=C/C1=CC2=C(Cl)C(=O)C(C)(OC(C)=O)C(=O)C2=CN1C1CCCCN(C(CCC(N)=O)C(=O)O)C1=O (configuration not stated)
inactive: outcome [1] | outcome [2] | outcome [3] | max response [5] -1.04% | outcome [7] inactive [at 17.4 µM] | Potency [6]

CCc1cc2c(=O)c(-c3nc4ccccc4s3)coc2c(CN2CCCCC2)c1O
inactive: max response [1] 0.116% | outcome [2] | outcome [3] | max response [5] 2.93% | outcome [7] inactive [at 17.4 µM] | Potency [6]
